In paper PMC11006913 one finds binding signal data, which are given here for four sequences.

Changes are numbered by the printed parent chain.

Test in all cases: PBM; 200 nM protein, PBS
Holding throughout (settings): dsDNA, one strand shown

Assay [1] concerns the target T1, SIX6 (Homo sapiens, UniProt O95475 114-200, L167I).
T1 sequence: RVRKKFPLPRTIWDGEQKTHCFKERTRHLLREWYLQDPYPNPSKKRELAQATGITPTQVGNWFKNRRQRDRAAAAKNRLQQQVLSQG

In assay [2] the target is HOXC9 (Homo sapiens, UniProt P31274 178-260, K195R).
Assay [3] addresses T2, SIX6 (Homo sapiens, UniProt O95475 114-200, L143V).
T2 sequence: T1 sequence with L30V, I54L

Assay [4] deals with T3, SIX6 (Homo sapiens, UniProt O95475 114-200, H141N).
T3 sequence: T1 sequence with H28N, I54L

Assay [5] has as its target T4, SIX6 (Homo sapiens, UniProt O95475 114-200, T165P).
T4 sequence: T1 sequence with T52P, I54L

In assay [6] the target is T5, SIX6 (Homo sapiens, UniProt O95475 114-200, L167M).
T5 sequence: T1 sequence with I54M

Assay [7] addresses T6, SIX6 (Homo sapiens, UniProt O95475 114-200, L143M).
T6 sequence: T1 sequence with L30M, I54L

For assay [8], the target named is T7, SIX6 (Homo sapiens, UniProt O95475 114-200, L143I).
T7 sequence: T1 sequence with L30I, I54L

Assay [9] deals with T8, SIX6 (Homo sapiens, UniProt O95475 114-200, T165G).
T8 sequence: T1 sequence with T52G, I54L

The target of assay [10] is T9, SIX6 (Homo sapiens, UniProt O95475 114-200, T139Q).
T9 sequence: T1 sequence with T26Q, I54L

Assay [11] deals with HOXC9 (Homo sapiens, UniProt P31274 178-260).
Assay [12] concerns the target T10, SIX6 (Homo sapiens, UniProt O95475 114-200, T165A).
T10 sequence: T1 sequence with T52A, I54L

Assay [13] addresses HOXC9 (Homo sapiens, UniProt P31274 178-260, R193K).
Assay [14] has as its target T11, SIX6 (Homo sapiens, UniProt O95475 114-200, L167V).
T11 sequence: T1 sequence with I54V

For assay [15], the target named is T12, SIX6 (Homo sapiens, UniProt O95475 114-200).
T12 sequence: T1 sequence with I54L

Assay [16] has as its target T13, SIX6 (Homo sapiens, UniProt O95475 114-200, T165I).
T13 sequence: T1 sequence with T52I, I54L

In assay [17] the target is HOXC9 (Homo sapiens, UniProt P31274 178-260, R222W).
Assay [18] has as its target HOXB6 (Homo sapiens, UniProt P17509 132-218, K202E).
For assay [19], the target named is HOXB6 (Homo sapiens, UniProt P17509 132-218).
In assay [20] the target is HOXA7 (Homo sapiens, UniProt P31268 116-202).
For assay [21], the target named is PITX2 (Homo sapiens, UniProt Q99697 72-157).
Assay [22] has as its target HOXA7 (Homo sapiens, UniProt P31268 116-202, W177C).

Sequence of HOXB6 (Homo sapiens, UniProt P17509 132-218, K202E) (P17509 132-218 K202E): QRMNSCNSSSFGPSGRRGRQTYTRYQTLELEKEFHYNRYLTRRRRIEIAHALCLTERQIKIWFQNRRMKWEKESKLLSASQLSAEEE
Sequence of HOXB6 (Homo sapiens, UniProt P17509 132-218) (P17509 132-218): as the sequence (P17509 132-218 K202E) above, with E71K counted along it
Sequence of HOXA7 (Homo sapiens, UniProt P31268 116-202) (P31268 116-202): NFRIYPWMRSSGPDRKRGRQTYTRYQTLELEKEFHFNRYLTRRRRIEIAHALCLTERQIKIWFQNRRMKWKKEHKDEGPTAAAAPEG
Sequence of HOXC9 (Homo sapiens, UniProt P31274 178-260, K195R) (P31274 178-260 K195R): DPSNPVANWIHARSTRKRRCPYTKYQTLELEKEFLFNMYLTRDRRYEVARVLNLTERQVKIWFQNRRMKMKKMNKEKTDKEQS
Sequence of HOXA7 (Homo sapiens, UniProt P31268 116-202, W177C) (P31268 116-202 W177C): as the sequence (P31268 116-202) above, with W62C counted along it
Sequence of HOXC9 (Homo sapiens, UniProt P31274 178-260, R222W) (P31274 178-260 R222W): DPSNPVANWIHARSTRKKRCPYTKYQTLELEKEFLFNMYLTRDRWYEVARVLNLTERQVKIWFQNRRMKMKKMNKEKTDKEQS
Sequence of HOXC9 (Homo sapiens, UniProt P31274 178-260, R193K) (P31274 178-260 R193K): as the sequence (P31274 178-260 R222W) above, with R16K, W45R counted along it
Sequence of HOXC9 (Homo sapiens, UniProt P31274 178-260) (P31274 178-260): as the sequence (P31274 178-260 R222W) above, with W45R counted along it

As to CCAGACGG, the binding signal is 8.98 upbm affinity estimate (log intensity, higher = more binding, comparable within an allelic series) in [1]; 9.56 upbm affinity estimate (log intensity, higher = more binding, comparable within an allelic series) in [2]; 8.84 upbm affinity estimate (log intensity, higher = more binding, comparable within an allelic series) in [3]; 8.93 upbm affinity estimate (log intensity, higher = more binding, comparable within an allelic series) in [4]; 8.91 upbm affinity estimate (log intensity, higher = more binding, comparable within an allelic series) in [5]; 9.05 upbm affinity estimate (log intensity, higher = more binding, comparable within an allelic series) in assay [6]. Besides, the binding signal in [7] was 9.07 upbm affinity estimate (log intensity, higher = more binding, comparable within an allelic series); in [8], 8.95 upbm affinity estimate (log intensity, higher = more binding, comparable within an allelic series); in assay [9], 9.01 upbm affinity estimate (log intensity, higher = more binding, comparable within an allelic series); in [10] it was 9.12 upbm affinity estimate (log intensity, higher = more binding, comparable within an allelic series); in assay [11], 9.6 upbm affinity estimate (log intensity, higher = more binding, comparable within an allelic series); in assay [12], 8.94 upbm affinity estimate (log intensity, higher = more binding, comparable within an allelic series). Also, the binding signal in assay [13] was 9.51 upbm affinity estimate (log intensity, higher = more binding, comparable within an allelic series); in [14], 9.01 upbm affinity estimate (log intensity, higher = more binding, comparable within an allelic series); in assay [15] it was 9.03 upbm affinity estimate (log intensity, higher = more binding, comparable within an allelic series); in assay [16], 9.05 upbm affinity estimate (log intensity, higher = more binding, comparable within an allelic series); in [17], 9.67 upbm affinity estimate (log intensity, higher = more binding, comparable within an allelic series).
As to CTGCGGAC, the binding signal in assay [1] was 8.88 upbm affinity estimate (log intensity, higher = more binding, comparable within an allelic series); in assay [3], 8.75 upbm affinity estimate (log intensity, higher = more binding, comparable within an allelic series); in assay [4] it was 8.87 upbm affinity estimate (log intensity, higher = more binding, comparable within an allelic series); in assay [5], 8.83 upbm affinity estimate (log intensity, higher = more binding, comparable within an allelic series); in [6] it was 8.84 upbm affinity estimate (log intensity, higher = more binding, comparable within an allelic series); in assay [7], 8.84 upbm affinity estimate (log intensity, higher = more binding, comparable within an allelic series). In addition, the binding signal in assay [8] was 8.83 upbm affinity estimate (log intensity, higher = more binding, comparable within an allelic series); in assay [18], 8.87 upbm affinity estimate (log intensity, higher = more binding, comparable within an allelic series); in assay [9] it was 8.91 upbm affinity estimate (log intensity, higher = more binding, comparable within an allelic series); in [10] it was 9.05 upbm affinity estimate (log intensity, higher = more binding, comparable within an allelic series); in assay [12], 8.83 upbm affinity estimate (log intensity, higher = more binding, comparable within an allelic series); in [14], 8.84 upbm affinity estimate (log intensity, higher = more binding, comparable within an allelic series). In addition, the binding signal in assay [15] was 8.84 upbm affinity estimate (log intensity, higher = more binding, comparable within an allelic series); in [16], 8.85 upbm affinity estimate (log intensity, higher = more binding, comparable within an allelic series); in [19], 8.8 upbm affinity estimate (log intensity, higher = more binding, comparable within an allelic series).
For AACGCGGC, the binding signal in assay [1] is 8.99 upbm affinity estimate (log intensity, higher = more binding, comparable within an allelic series); in [3], 8.99 upbm affinity estimate (log intensity, higher = more binding, comparable within an allelic series); in [4], 8.99 upbm affinity estimate (log intensity, higher = more binding, comparable within an allelic series); in assay [5], 9.03 upbm affinity estimate (log intensity, higher = more binding, comparable within an allelic series); in [6], 8.95 upbm affinity estimate (log intensity, higher = more binding, comparable within an allelic series); in assay [7] it was 9.03 upbm affinity estimate (log intensity, higher = more binding, comparable within an allelic series). Also, the binding signal is 8.92 upbm affinity estimate (log intensity, higher = more binding, comparable within an allelic series) in assay [8]; 9.12 upbm affinity estimate (log intensity, higher = more binding, comparable within an allelic series) in assay [18]; 8.8 upbm affinity estimate (log intensity, higher = more binding, comparable within an allelic series) in assay [9]; 8.99 upbm affinity estimate (log intensity, higher = more binding, comparable within an allelic series) in [10]; 8.84 upbm affinity estimate (log intensity, higher = more binding, comparable within an allelic series) in assay [12]; 8.94 upbm affinity estimate (log intensity, higher = more binding, comparable within an allelic series) in assay [14]. Besides, the binding signal in assay [15] is 8.94 upbm affinity estimate (log intensity, higher = more binding, comparable within an allelic series); in [16], 8.96 upbm affinity estimate (log intensity, higher = more binding, comparable within an allelic series); in [19], 9.14 upbm affinity estimate (log intensity, higher = more binding, comparable within an allelic series).
CGGCCTGC: the binding signal in assay [1] was 8.86 upbm affinity estimate (log intensity, higher = more binding, comparable within an allelic series); in [3], 8.66 upbm affinity estimate (log intensity, higher = more binding, comparable within an allelic series); in [20], 8.37 upbm affinity estimate (log intensity, higher = more binding, comparable within an allelic series); in assay [4], 8.83 upbm affinity estimate (log intensity, higher = more binding, comparable within an allelic series); in [5], 8.82 upbm affinity estimate (log intensity, higher = more binding, comparable within an allelic series); in assay [6] it was 8.8 upbm affinity estimate (log intensity, higher = more binding, comparable within an allelic series). In addition, the binding signal was 8.73 upbm affinity estimate (log intensity, higher = more binding, comparable within an allelic series) in [7]; 8.72 upbm affinity estimate (log intensity, higher = more binding, comparable within an allelic series) in assay [8]; 8.88 upbm affinity estimate (log intensity, higher = more binding, comparable within an allelic series) in assay [9]; 8.8 upbm affinity estimate (log intensity, higher = more binding, comparable within an allelic series) in assay [10]; 8.82 upbm affinity estimate (log intensity, higher = more binding, comparable within an allelic series) in assay [12]; 7.72 upbm affinity estimate (log intensity, higher = more binding, comparable within an allelic series) in assay [21]. The binding signal in assay [14] is 8.8 upbm affinity estimate (log intensity, higher = more binding, comparable within an allelic series); in assay [15], 8.79 upbm affinity estimate (log intensity, higher = more binding, comparable within an allelic series); in assay [16], 8.82 upbm affinity estimate (log intensity, higher = more binding, comparable within an allelic series); in assay [22], 8.26 upbm affinity estimate (log intensity, higher = more binding, comparable within an allelic series).
